A selection: hits, their analogues and other compounds. The true share with any hit is near 6.2%.
SUMO Mot1 rescue: yeast Mot1-301 growth rescue at high temperature, primary screen, SUMOylation pathway inhibitor project, S. cerevisiae, ATP luminescence, 38.5C. 320,000 tested, 1% active. growth rescue, % at 18.8 µM. S. cerevisiae Mot1-301 growth rescue; percent above DMSO median, 100 means doubled;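 active = every valid replicate shows activation above 250% relative to neutral control wells; inactive = the rest, any valid replicate at or below 250%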;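 also: OY570 slx delta 5 strain wells were the positive control but not used for scaling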
AHR activator: AHR activators, primary screen, cell-based, luminescence, luciferase reporter, human; AHR-responsive luciferase reporter cells; Aryl hydrocarbon receptor (Homo sapiens), P35869; AID 2796, 2010; 320,000 tested, 2.5% active; activation, % at 5 µM; in the data active = activation above about 47%;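 also: 0% = vehicle wells and 100% = reference agonist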
AI-2 QS modul: Vibrio harveyi AI-2 quorum sensing modulators, primary screen, JMH597 strain, luminescence/OD600 ratio; Vibrio harveyi JMH597 AI-2 luminescence/OD600 ratio, 9 h; hits give low values; strain lacks LuxN and CqsS sensors; 0 = neutral-control median; activity change, % at 7.5 µM; 300,000 tested, 0.4% active; AID 2094, 2009; in the data active = activity change below about -75%, passing the limit was not always enough;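 also: luminescence divided by OD600 gain over 9 h not by final OD600 alone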
GRIN3A LBD mod: binders of NR3A ligand-binding domain, primary screen, biophysical, differential scanning fluorimetry, uHTS. NR3A LBD differential scanning fluorimetry, Tm shift; 0% = protein alone, 100% = glycine-bound protein. Tm shift relative to glycine control, % at 25 µM. 340,000 tested, 2.5% active;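 active = melting temperature shift of at least 10% of the positive control shift, at one fixed dose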
NTR1 agonist: agonists of human NTR1, primary screen, imaging, U2OS cells, beta-arrestin-GFP, high content; 330,000 tested, 0.17% active; activation, % at 20 µM; Neurotensin receptor type 1 (Homo sapiens), P30989; NTR1-U2OS beta-arrestin-GFP spot imaging, agonist mode; AID 493036, 2011;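 active = activation at or above 40% of the spot to cytoplasm intensity ratio, with at least 20 cells analyzed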;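 also: 0% = DMSO without peptide and 100% = 100 nM NTR1 peptide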
Cardio protect: cardioprotection against H2O2-induced cell death, primary screen, uHTS, H9c2 cells, ATPLite luminescence; H9c2 cardiomyocytes, H2O2 injury protection, 2 h; 360,000 tested, 0.63% active; protection from H2O2 cell death, % at 20 µM;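 active = compounds giving at least 50% protection of heart cells from peroxide-induced death in the single-dose screen, raw or plate-pattern-corrected value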;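 also: 0% = DMSO wells with peroxide and 100% = DMSO wells without peroxide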
* hit, by the source's call; x = no result given.

SMILES	SUMO Mot1 rescue	AHR activator	AI-2 QS modul	GRIN3A LBD mod	NTR1 agonist	Cardio protect
Cc1occc1C(=O)Nc1ccc2c(c1)CCC2	-30.6	1.8	32.1	11.2*	0.3	-7.9
COc1ccc(NC(=O)C23CC4CC(C2)CC(n2cnc(Br)n2)(C4)C3)cc1Cl	33.1	50.6*	2.8	-3.9	0.1	0.4
C=CCc1cc(C)cc(C)c1OCCn1cncn1	-10.8	59.5*	11.9	-4.2	-0.4	2.6
CCc1cc(C(=O)Nc2cc(S(=O)(=O)N3CCCCC3)ccc2N2CCN(C)CC2)sc1C	x	x	x	x	x	3.0
COC(=O)Oc1nsnc1N1CCOCC1	133.6	0.8	40.9	2.0	0.6	1.5
CCn1nc(C)c(CN2CCCC(CNS(=O)(=O)c3ccc(OC)cc3)C2)c1C (stereo not drawn)	-22.0	9.8	0.2	-0.9	-0.2	-11.4
Cc1ccc(-c2cc3nc(-c4ccc(Br)cc4)cc(N)n3n2)cc1	-8.5	12.9	15.6	39.1*	5.8	-5.2
CCOC(=O)C(C(=O)OCC)C(=O)c1cccc2ccc3ccccc3c12	x	x	x	x	x	2.8
COc1ccc(-c2csc(N3CCN(S(=O)(=O)c4ccc5c(c4)NC(=O)CO5)CC3)n2)cc1	3.4	-0.9	8.7	0.6	6.7	-7.5
CC1(C(=O)NCc2cccs2)Cc2c(-c3ccc4c(c3)OCO4)ccnc2O1 (stereo not drawn)	x	x	x	x	x	-3.6
c1cnc2ncc3sccc3c2c1	3.6	3.3	14.7	-0.8	3.7	2.9
Cc1ccc(/C=C2\SC(=S)N(CCCC(=O)NNC(=O)c3ccccc3O)C2=O)cc1	115.6	-7.4	-2.4	-3.0	19.2	55.3*
COc1nc(Nc2cccc(F)c2)nc(OC)n1	-15.2	11.5	3.4	-0.7	0.0	-1.9
Nc1c(C(=O)N/N=C/c2ccccc2Cl)oc2nc(-c3ccccc3)cc(-c3ccco3)c12	7.8	49.9*	55.1	3.3	-1.5	32.2
CN(/N=C/c1ccc(Br)o1)C1=NS(=O)(=O)c2ccccc21	15.7	19.2	32.1	16.2*	0.3	3.8
COc1ccc(/C(C)=N/NC(=S)NCCc2ccccc2)c(O)c1	16.3	6.0	49.8	23.4*	10.0	7.7
COc1ccc(NC(=S)N(C(C)C)C2CCN(C(C)C)CC2)cc1Cl	248.9	-5.0	-6.5	x	-1.3	x
Cc1[nH]c2ccccc2c1/C=N/NS(=O)(=O)c1ccccc1	517.8	17.9	8.5	-6.2	-0.7	-11.0
Nc1[nH]n2c(=O)cc(-c3ccccc3)nc2c1N=Nc1ccc(S(N)(=O)=O)cc1	1.6	0.2	-3.0	25.5*	1.9	-8.5
O=[N+]([O-])c1cc(S(=O)(=O)Nc2ccccc2)ccc1N1CCN(c2ccccc2)CC1	22.0	0.0	27.2	20.1*	22.8	-21.7
O=C(NNc1nc2ccccc2s1)Nc1ccc(Cl)c(Cl)c1	-4.0	27.3	-67.5	15.9*	6.9	-8.4
CC1CCN(Cc2c(C(=O)N/N=C/c3cccc(C(F)(F)F)c3)nnn2-c2nonc2N)CC1	11.8	0.6	12.2	16.0*	9.0	8.6
Cc1nc2ccc(C(=O)N(C)Cc3ccco3)cn2c1N(C)CC1CCCCC1	x	x	x	x	x	-2.2
COc1ccc(N/C=C/C(=O)c2cc(OC)c(OC)c(OC)c2)cc1	-2.8	-3.0	-1.6	30.2*	3.8	0.2
COc1ccccc1C(=O)NC(=S)Nc1ccc(NC(=O)c2ccco2)cc1	7.8	5.1	5.9	-3.2	5.0	19.5
SMILES	SUMO Mot1 rescue	AHR activator	AI-2 QS modul	GRIN3A LBD mod	NTR1 agonist	Cardio protect
O=C(/C=C/c1cccs1)Nc1cccc(NC(=O)/C=C/c2cccs2)n1	170.1	24.9	39.7	23.7*	3.4	2.1
Cc1ccc(S(=O)(=O)N/N=C\c2ccc(Cl)c([N+](=O)[O-])c2)cc1	165.1	-4.2	0.6	2.2	0.5	-2.8
Clc1ccc(C2Nc3cccc4cccc(c34)N2)cc1	1.9	60.1*	-0.3	3.2	1.6	-0.5
Cc1cccc(NS(=O)(=O)c2ccc(C(=O)N3CCCC3)cc2)c1C	1.0	-0.7	1.1	19.5*	0.1	-1.5
CCc1ccccc1NC1Nc2cc(C)nn2S1 (stereo not drawn)	3.5	3.7	27.9	1.0	0.3	-10.0
COc1ccc(/C=C2/SC(=O)N(CCC(=O)Nc3ccc(S(=O)(=O)Nc4nccs4)cc3)C2=O)cc1	-21.2	-0.4	3.7	6.5	1.5	-12.2
COc1ccccc1C(=O)Nc1nnc(S(=O)(=O)N2CCCCC2)s1	-17.2	-3.9	36.3	-1.5	-1.5	3.4
O=C(COC(=O)CCc1ccc(S(=O)(=O)N2CCOCC2)cc1)Nc1ccccc1OC(F)F	-2.7	1.8	x	0.8	-0.3	6.2
COc1ccc(-c2cc(-c3ccccc3)nc3ncnn23)cc1	-1.8	8.4	10.2	1.7	2.9	8.3
CCOC(=O)c1[nH]c2ccc(Cl)cc2c1NC(=O)/C=C/c1ccc2c(c1)OCO2	-6.0	6.0	-5.7	21.6*	10.4	-7.3
Cc1cccc(C(=O)Oc2ccc(/C=N/NC(=O)c3cc(O)cc(O)c3)cc2)c1	-8.3	x	47.2	13.9*	18.7	32.1
CCc1nc2ccc(C(=O)NC3CCN(Cc4ccccc4)CC3)cn2c1N(C)Cc1cc2ccccc2s1	x	x	x	x	x	-29.9
COC(=O)/C=C/C(=O)Nc1cccnc1	11.6	4.9	-70.9	-1.0	-1.8	-0.9
O=C(N/N=C/c1cccc(O)c1)c1ccccc1O	-7.3	4.4	0.2	8.3	-1.1	-27.0
CC(=O)NC12CC3CC(C1)CC(C(=O)N1CCN(S(=O)(=O)c4ccc(C(C)C)cc4)CC1)(C3)C2	5.8	-0.9	18.1	2.9	1.1	1.1
Cc1c(C=O)c2ccccn2c1C(=O)c1ccc(Cl)c([N+](=O)[O-])c1	859.7	8.3	14.4	0.7	19.9	51.2*
O=C(N/N=C/c1ccccc1)c1ccc2c(c1)OCO2	8.6	70.0*	-2.2	0.5	2.1	-19.3
Oc1ccc(-c2nc(-c3ccc(F)cc3)c(-c3ccncc3)[nH]2)cc1	x	4.9	x	-5.0	0.2	-8.6
Brc1ccc(-c2cn3c(n2)CCc2ccc4cccnc4c2-3)cc1	x	47.1*	10.9	-7.0	3.3	12.6
O=c1[nH]c(=S)[nH]nc1Cc1ccccc1	3.3	1.9	35.0	1.2	-4.0	4.1
COc1cccc(C(=O)/C=C/Nc2cccc(O)c2)c1	5.8	3.8	4.8	12.6*	-0.5	-16.9
O=C1NC(c2ccc(Cl)c([N+](=O)[O-])c2)Nc2ccccc21 (stereo not drawn)	8.7	17.2	23.5	-0.8	5.1	55.0*

Screening results from PubChem BioAssay.
